High-throughput results as filed in PubChem BioAssay.
CtBP-E1A inh: blocks the CtBP interaction with E1A. AlphaScreen GST-E1A/His-CtBP binding, 1536-well; stronger effect = lower value. activity change, % (test concentration not listed). 340,000 compounds, 0.49% hits. AID 651724; in the data active = activity change below about -65%; inconclusive = mostly about -30% to -63%
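Homogeneous bead-based format: GST-tagged E1A captured on glutathione donor beads, His-tagged CtBP on nickel acceptor beads; compounds precede bead addition by 2 h at 37 °C.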
L3MBTL1 inh: L3MBTL1 (human) inhibition. Q9Y468. AlphaScreen L3MBTL1–H3K9me1 peptide binding. Potency, µM (series often up to 57.1 µM), without a hit: at the top dose activity, negative = inhibition, usual class: inhibitors. 230,000 compounds, 0.66% hits; also: potency is read from the fitted curve at half-maximal effect; nearly all actives have a fitted effect of over 60% in size
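Read-out is AlphaScreen signal from streptavidin donor and nickel chelate acceptor beads (10 ug/mL final each) bridging L3MBTL1 (50 nM) and biotinylated K9-monomethylated H3(1-15) peptide (75 nM), after 30 min compound exposure at room temperature.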
B2AR arrestin: beta2AR (human) beta-arrestin recruitment activity; P07550; beta-arrestin recruitment to beta2AR, cell-based reporter; Potency, µM (series often up to 46.1 µM), inactives show at the highest dose activation, most hits filed as activators; 330,000 compounds, 0.02% hits;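 also: potency is read from the fitted curve at half-maximal effect; 0% = DMSO controls and full agonism = EC100 isoproterenol or metaproterenol; nearly all actives have a fitted effect of over 65% in size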
Target sequence (P07550 whole entry, looked up): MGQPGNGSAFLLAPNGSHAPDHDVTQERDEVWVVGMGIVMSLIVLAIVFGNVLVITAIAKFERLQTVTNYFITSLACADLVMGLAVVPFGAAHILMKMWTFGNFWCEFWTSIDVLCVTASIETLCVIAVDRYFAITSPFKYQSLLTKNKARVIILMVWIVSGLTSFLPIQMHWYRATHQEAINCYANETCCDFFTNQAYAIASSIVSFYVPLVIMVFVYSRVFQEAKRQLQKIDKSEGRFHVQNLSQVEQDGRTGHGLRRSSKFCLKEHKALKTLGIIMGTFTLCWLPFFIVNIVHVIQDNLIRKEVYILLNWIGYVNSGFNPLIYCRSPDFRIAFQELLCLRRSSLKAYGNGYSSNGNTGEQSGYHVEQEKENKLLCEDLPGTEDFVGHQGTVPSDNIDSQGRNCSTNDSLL
Eya2 phos inh: blocks the phosphatase activity of human Eya2. O00167. recombinant Eya2, OMFP fluorescence dephosphorylation (OMFP is methylfluorescein phosphate). Potency, µM (series often up to 76.9 µM), inactives show at the highest dose activity, negative = inhibition, actives largely listed as inhibitors. 330,000 compounds, 0.006% hits. AID 488837; also: potency is read from the fitted curve at half-maximal effect
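Eya2 protein (added as 0.2 uM solution) was preincubated with compound for 10 min at ambient temperature in 50 mM HEPES pH 7.5, 50 mM NaCl, 5 uM MgCl2, 0.05% BSA, 1 mM DTT. OMFP (added at 50 uM) then reacted 10 min; fluorescence read at 485/525 nm.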
Six1-Eya2 inh: blocks human Six1 binding to Eya2. 360,000 compounds, 0.56% hits. activity change, % (concentration not given with the values). Q15475+O00167. AlphaScreen GST-Six1/His-Eya2 binding, biochemical; stronger effect = lower value; in the data active = activity change below about -65%; inconclusive = mostly about -30% to -63%
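Compounds are tested against tagged Six1 and Eya2 proteins bridged by glutathione donor and nickel acceptor beads; after a one-hour incubation at 37 °C without light, AlphaScreen emission is recorded.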
Starred values were filed as active, the others as inactive; ? = inconclusive; / = no result shown; [ ] = another dose, or the depositor's remark. The list is not random: actives were taken first. Their share in the collection is about 0.9%. Unless noted, calls follow the shape of the dose curve; as a rule, active = well fitted curve in the direction sought with a large enough effect; inconclusive = small, poorly fitted or top-dose-only effect, or another doubt; inactive = no such curve, though single readings can be large; an effect the other way counts as inactive or inconclusive. Unless noted, % is scaled to controls: 0 for no effect and ±100 for the full control effect.

SMILES | CtBP-E1A inh | L3MBTL1 inh | B2AR arrestin | Eya2 phos inh | Six1-Eya2 inh
O=C1/C(=C/c2ccc(C(=O)O)cc2)CCC/C1=C\c1ccc(C(=O)O)cc1 | 3 | -7% | -1% | 7% | -67*
O=C(N/N=C/C(Br)=C/c1ccccc1)c1cnccn1 | ? | -2% | ? | -29% | -82*
COc1cc2[nH]c(=S)nc(NCc3ccccc3)c2cc1OC | -82* | / | -1% | ? | -78*
COc1ccc2c(c1)-c1c(ssc1=S)C(C)(C)N2 | 7 | 20µM* | -1% | -20% | -19
O=Cc1ccc(O)cc1O | 10 | / | 0% | 4% | 1
O=C(CSc1cccc2cccnc12)N/N=C/c1ccc(O)cc1 | -9 | -3% | 0% | -6% | ?
COc1ccc(OCC(=O)N/N=C/c2cccc3cccnc23)cc1 | -86* | / | / | / | -80*
Cc1cccc(OCC(=O)NCC(=O)N/N=C/c2ccc(O)cc2O)c1 | / | / | -1% | -17% | -85*
Cc1c(C)c2c(OCC(=O)N3CCC[C@H]3C(=O)O)cc3c(c2oc1=O)CCC(C)(C)O3 | ? | 41% | 0% | 2% | -85*
COc1ccc(CCNC(=O)CCCCCNc2nc(=S)[nH]c3ccccc23)cc1OC | -19 | -17% | 2% | -11% | ?
Cc1ccc(-c2nc3s/c(=C\c4ccco4)c(=O)n3n2)cc1 | 14 | ? | 1% | -11% | -11
CCc1ccc(NC(=O)CSc2ccc(-c3ccccn3)nn2)cc1 | ? | / | -1% | 25% | ?
CN1C2CCCC1CC(NC(=O)c1nn(C)c3ccccc13)C2 (stereo unspecified) | / | / | / | -2% | /
CN(C)c1ccc(C(c2ccc(N(C)C)cc2)c2ccc([N+](=O)[O-])cc2)cc1 | ? | 28µM* | -1% | 6% | -83*
Cc1csc(N/N=C/c2ccccc2F)n1 | -9 | 1% | 0% | -2% | -12
Cc1ccccc1C(=O)O/N=C(\N)c1ccncc1 | -3 | 10% | -2% | 1% | 8
CCCC(=O)NC(c1cccs1)c1cc([N+](=O)[O-])c2cccnc2c1O (stereo unspecified) | -85* | ? | 0% | 1% | -90*
CCCCCCN1C=C/C(=C\C=C(C#N)C#N)c2ccccc21 | ? | -16% | 0% | 6% | ?
COc1ccc(CN2CCNC(=O)C2CC(=O)N2CCCCO2)c(OC)c1 (stereo unspecified) | 4 | 2% | 0% | -2% | -3
COCCNc1nc(-c2ccccc2)nc2ccccc12 | 6 | 0% | 0% | 5% | 2
COc1cc(N=C2C(=O)N3CCCc4cccc2c43)cc(OC)c1 | -76* | -2% | -2% | -3% | 6
CC(=O)NC(c1ccccc1)c1cc([N+](=O)[O-])c2cccnc2c1O (stereo unspecified) | -91* | 7.1µM* | 0% | -1% | -94*
Cc1cccc(CSc2nn3c(=O)c(C)nnc3s2)c1 | -1 | 6% | 0% | -2% | 0
COc1ccc(-c2cc(CNc3nc4cc(-c5ccccc5C)sc4c(=O)n3C)on2)cc1 | -2 | / | / | / | -7
CNc1cccccc1=S | -2 | 4µM* | 0% | -5% | -14
SMILES | CtBP-E1A inh | L3MBTL1 inh | B2AR arrestin | Eya2 phos inh | Six1-Eya2 inh
COc1cccc(/C=N/NC(=O)C(c2ccncc2)N2CCOCC2)c1 (stereo unspecified) | 9 | 13% | 0% | 13% | -3
CCS(=O)(=O)NCC(c1cccnc1)N1CCN(c2ccccc2)CC1 (stereo unspecified) | 0 | 2% | 0% | -9% | 7
O=C(CCCN1C(=O)/C(=C\c2cccs2)SC1=S)NNC(=O)c1ccncc1 | -26 | 0% | 3% | 13% | 1
COc1ccc([C@]23Cc4cc(C#N)ccc4C(O2)C2=C(CC4(CCCCC4)OC2=O)O3)cc1 | / | / | 0%[9.22 µM] | 14%[15.4 µM] | /
CCOc1cc(C(=S)N2CCOCC2)ccc1OS(=O)(=O)c1ccccc1[N+](=O)[O-] | / | -3% | 1.2µM* | 4% | -4
COc1cc(COc2ccc3c(C)c(CCC(=O)O)c(=O)oc3c2)cc(OC)c1OC | -6 | / | 0% | 11% | -9
CC(N)c1csc(Nc2ccc(C(=O)NCCO)cc2)n1 (stereo unspecified) | -10 | / | / | / | 0
CCC(C)c1c(N)n(S(=O)(=O)c2ccc(C)cc2)oc1=O (stereo unspecified) | ? | / | / | / | -77*
CCc1sc(C(=O)Nc2cccc(C(C)=O)c2)cc1C | ? | 9% | -1% | 1% | 1
COc1ccc2c(c1)-c1c(sn(-c3ccc(OC)c(OC)c3)c1=S)C(C)(C)N2 | -5 | ? | 0% | 0% | 0
O=C1C(Cl)=C(NCCCO)C(=O)c2ccccc21 | ? | / | 0% | -5% | -19
Cc1c(Br)c(=O)oc2c(Br)c(O)c(O)cc12 | -3 | 3.5µM* | -1% | -2% | -26
Cc1ccc(NC(=O)Cc2ccccc2)cc1S(=O)(=O)N1CCOCC1 | 10 | -7% | -1% | 0% | -2
COc1cc2[nH]c(=S)nc(NCc3cccnc3)c2cc1OC | -82* | / | -1% | 15% | -69*
C/C(=N\NC(=O)c1c[nH]c2ccccc12)c1ccccn1 | -93* | 8.9µM* | 3% | -12% | -93*
c1ccc(-c2n[nH]c(-c3ccccn3)n2)nc1 | -95* | 2µM* | 0% | -4% | -92*
O=C(N/N=C/c1cccc2nccnc12)c1ccncc1 | -89* | ? | 0% | 0% | -68*
COc1cc2c(cc1OC)-c1cc(NC3CCCCCC3)nc(=O)n1CC2 | ? | 7% | 4% | 7% | -71*
O=C(CCc1ccccc1)NC(c1cccs1)c1cc(Cl)c2cccnc2c1O (stereo unspecified) | 24 | 0% | 0% | -9% | -2
CC1CCCN(c2ccc3nc4ccccc4c(=O)n3n2)C1 (stereo unspecified) | 15 | / | 0% | 1% | -67*
CC1(C(=O)NS(=O)(=O)Cc2cccc(Cl)c2)CCN1C(=O)c1cccc(F)c1 (stereo unspecified) | -3 | / | / | / | 1
COc1ccc(C(CCNCc2ccc(N(C)C)cc2)C(C)C)cc1 (stereo unspecified) | / | ? | 0% | -9% | -67*
COc1ccc(/C=C/C(=O)NC(=S)NNC(=O)c2cccnc2)cc1 | 1 | 14% | 0% | -2% | ?
COc1ccc2[nH]c(C(=O)N/N=C/c3ccc(O)cc3O)cc2c1 | / | / | -1% | 0% | -80*
O=C(/C=C\c1ccccc1)NCC(=O)N/N=C/c1ccc(O)cc1O | -97* | / | 0% | 3% | -75*
COc1cccc(/C=N\NC(=O)c2ccc(Cn3cc(Br)c([N+](=O)[O-])n3)o2)c1O | -74* | -8% | -1% | -12% | ?
